Hits are enriched below; roughly 28% of the tested compounds scored in any of these assays.
CYP2C19 activ: increases human CYP2C19 enzyme activity. AID 1025. 96,000 tested, under 10 active. P33261. activation factor at 5 µM. recombinant CYP2C19, luciferin-H EGE luminescence; hits give high values; 0 = fully inhibited enzyme, 1 = untreated enzyme;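 active means activation factor of at least 2 at 5 µM in the primary screen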;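 further: 0 = wells with 2.5 mM tranylcypromine and 1 = vehicle-only wells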
CYP2C9 inh: inhibitors of human CYP2C9. P11712. CYP2C9 Supersomes, luciferin-H conversion, luminescence. inhibition, % at 5 µM. 96,000 compounds, 20% hits. AID 777;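 active means blocking of liver enzyme CYP2C9 beyond about 50% at 5 µM, limit read from the data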
CYP2C19 inhib: blocks human cytochrome P450 2C19; 96,000 compounds, 21% hits; AID 778; P33261; CYP2C19 Supersomes, luciferin-H EGE luminescence, 30 min; inhibition, % at 5 µM;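 active means CYP2C19 inhibition above a set limit at 5 µM in the primary screen, cut at about 50% in these data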;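 further: plate controls were negative control wells for no effect and 2.5 mM tranylcypromine positive control for full effect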
CYP2C9 activ: activators of human CYP2C9. P11712. recombinant CYP2C9, luciferin-H conversion, luminescence; hits give high values; factor 1 = untreated enzyme, 0 = blocked. activation factor at 5 µM. 96,000 compounds, 1.4% hits;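 active means activation factor of 2 or more for CYP2C9 at a 5 µM dose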;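 further: 0 = sulfaphenazole-blocked wells and 1 = vehicle-only wells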
PTK2B oligo ant: Pyk2 (human) oligomerization antagonism; AID 1347419; Q293 cells, Pyk2 FERM NanoBiT luminescence; hits give low values; z-score (the deposit names both 25 µM and 10 µM); 99,000 compounds, 0.83% hits; Q14289;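 active means Z-score of -3 or lower, scaled per plate to the spread of control and sample wells; inactive means z-score above -3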;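 further: negative z-score means lost luminescence so less FERM oligomerization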
Target sequence (Q14289 whole entry, looked up): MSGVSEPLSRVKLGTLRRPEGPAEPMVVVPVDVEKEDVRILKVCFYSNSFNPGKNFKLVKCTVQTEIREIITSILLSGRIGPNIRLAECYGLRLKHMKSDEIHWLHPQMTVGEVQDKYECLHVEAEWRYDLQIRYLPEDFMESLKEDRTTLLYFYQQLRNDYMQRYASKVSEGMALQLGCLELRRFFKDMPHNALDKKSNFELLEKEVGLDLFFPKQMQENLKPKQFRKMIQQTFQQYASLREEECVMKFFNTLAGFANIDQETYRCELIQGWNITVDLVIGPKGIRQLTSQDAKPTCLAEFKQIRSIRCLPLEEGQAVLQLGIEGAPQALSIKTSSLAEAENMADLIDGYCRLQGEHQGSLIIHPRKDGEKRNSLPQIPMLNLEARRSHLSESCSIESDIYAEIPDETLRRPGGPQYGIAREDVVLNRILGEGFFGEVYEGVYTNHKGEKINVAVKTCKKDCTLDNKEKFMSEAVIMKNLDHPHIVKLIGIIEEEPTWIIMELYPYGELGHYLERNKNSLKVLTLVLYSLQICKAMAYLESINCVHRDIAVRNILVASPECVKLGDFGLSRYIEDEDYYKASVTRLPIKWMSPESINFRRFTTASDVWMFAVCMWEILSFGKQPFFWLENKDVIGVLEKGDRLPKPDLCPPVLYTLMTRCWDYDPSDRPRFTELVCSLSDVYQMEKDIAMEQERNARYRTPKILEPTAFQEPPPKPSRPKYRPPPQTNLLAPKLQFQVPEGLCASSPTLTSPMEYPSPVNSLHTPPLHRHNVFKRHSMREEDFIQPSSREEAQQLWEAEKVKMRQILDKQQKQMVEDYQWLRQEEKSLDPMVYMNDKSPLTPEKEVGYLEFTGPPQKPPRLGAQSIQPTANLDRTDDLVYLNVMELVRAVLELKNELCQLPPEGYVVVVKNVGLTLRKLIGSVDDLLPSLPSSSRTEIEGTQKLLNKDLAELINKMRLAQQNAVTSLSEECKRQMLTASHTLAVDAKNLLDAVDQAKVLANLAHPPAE
Starred values were filed as active, the others as inactive; · = no result given.

SMILES | CYP2C19 activ | CYP2C9 inh | CYP2C19 inhib | CYP2C9 activ | PTK2B oligo ant
COc1cc(SC)ccc1C(=O)NCCCOC(C)C | 0.7 | 2 | 30 | 1 | 0.51
CNCc1cc2ccc(C)cc2[nH]c1=O | 1 | 8 | -4 | 0.9 | -0.5
CN(C)c1oc(COc2ccccc2F)nc1C#N | 0.1 | 42 | 92* | 0.6 | 1.2
COc1ccc(NS(=O)(=O)Cc2ccccc2Cl)cn1 | 0.4 | 33 | 64* | 0.7 | -0.59
C/C(CCc1ccc2c(c1)OCO2)=N\N=C1\NC(=O)CC(C(=O)Nc2ccc(Cl)cc2)S1 (stereo not drawn) | 0.7 | 75* | 30 | 0.2 | 0.13
CCOc1ccc(C(C)=O)cc1Cn1nc(C(=O)O)c2ccccc2c1=O | 1 | 5 | 2 | 0.9 | -0.73
c1ccc(-n2cnnc2SCc2nc3ccccc3s2)cc1 | 0.6 | 12 | 39 | 0.9 | 0.41
CCOC(=O)C1CCN(C(=O)CCn2c(=O)[nH]c3ccsc3c2=O)CC1 | 0.7 | 17 | 29 | 0.8 | -0.36
Cc1ccc(S(=O)(=O)/C(C#N)=C/c2c(N3CCN(C)CC3)nc3c(C)cccn3c2=O)cc1 | 0.9 | 85* | 9 | 0.2 | -0.88
CCOC(=O)C1CCN(C(=O)Cc2cccs2)CC1 | 0.4 | -8 | 59* | 1.1 | 0.48
Cc1sc2ncnc(SCC(=O)NCC(C)C)c2c1C | 0.7 | 61* | 26 | 0.4 | 2.2
CCOC(=O)Cc1csc(NC(=O)C2CCCN(S(=O)(=O)c3cnc[nH]3)C2)n1 (stereo not drawn) | 1 | 21 | -1 | 0.8 | ·
COc1ccc(NC(=S)NNC(=O)OC(C)(C)C)cc1OC | 0.9 | -1 | 12 | 1 | 0.31
CCCc1n[nH]c2c1C(=O)C(C(=O)OC)C(C)(C)C2 (stereo not drawn) | 0.1 | 17 | 86* | 0.8 | -0.02
CCCC(=O)Nc1nnc(CC(=O)N2CCCC2)s1 | 0.9 | -21 | 5 | 1.2 | -0.2
CCCCOCCCNC(=O)c1ccc(OC)cc1 | 0.4 | 14 | 58* | 0.9 | 1.7
N#CC1=C(SCC(=O)NC23CC4CC(CC(C4)C2)C3)NC(=O)C(C#N)C12CCCCC2 (stereo not drawn) | · | · | · | · | -3.3*
CCC1CC2CC(NC(C)=O)C1C2 (stereo not drawn) | 1.1 | -8 | -6 | 1.1 | -0.13
Cc1nn(CCc2n[nH]c(=S)n2C2CCCCC2)c(C)c1Br | 0.5 | 10 | 47 | 0.9 | 1
COc1cccc(NC(=O)CSCc2n[nH]c(=O)[nH]2)c1 | 1.1 | -3 | -6 | 1 | -0.1
Cn1[nH]c(=O)c2ccccc2c1=O | 1.2 | -12 | -20 | 1.1 | -0.2
Cc1ccccc1Cn1cc(NC(=O)c2nc3ncccn3n2)cn1 | 0.9 | 28 | 13 | 0.7 | 0.23
O=C(Nc1ccccc1C(=O)O)c1ccccc1 | 1 | 38 | 5 | 0.6 | -0.39
NC(=O)C1(N2CCCCC2)CCN(C(=O)c2ccc(C#CC3(O)CCCCC3)cc2)CC1 | 0.5 | 45 | 48 | 0.5 | 0.05
Cc1nc(N2CCN(Cc3ccccc3)CC2)[nH]c(=O)c1C | 1.1 | -2 | -10 | 1 | 0.23
SMILES | CYP2C19 activ | CYP2C9 inh | CYP2C19 inhib | CYP2C9 activ | PTK2B oligo ant
COc1ccc(CCC(=O)Nc2nc3ccccc3[nH]2)cc1 | 1 | 7 | 2 | 0.9 | 0.5
O=C1c2[nH]nc(-c3ccccc3O)c2C(c2ccc(F)cc2)N1CC1CCCO1 (stereo not drawn) | 0.8 | 15 | 22 | 0.8 | -0.03
CC(C)=CCC(C)(C)C1OCCN1C(=O)c1ccccc1 (stereo not drawn) | 0.3 | 44 | 71* | 0.6 | -0.47
S=c1[nH]nc(-c2ccc(Br)cc2)n1Cc1ccco1 | 0.7 | 13 | 32 | 0.9 | 0.22
O=C(CSc1nnc(C23CC4CC(CC(C4)C2)C3)o1)Nc1ccc(N2CCOCC2)c(Cl)c1 | 1 | 7 | -4 | 0.9 | -3.3*
Cc1nc(NC(C)c2ccccc2)c2oc3ccccc3c2n1 (stereo not drawn) | 0.6 | 61* | 44 | 0.4 | -0.58
O=C(NCc1ccc2c(c1)OCO2)c1cccc([N+](=O)[O-])c1 | 0.1 | 25 | 89* | 0.8 | 2
O=C(Nc1ccc(Cl)cn1)C1CCCN1S(=O)(=O)c1ccccc1 (stereo not drawn) | 0.8 | 80* | 22 | 0.2 | 0.72
CCCn1c(SCc2ccon2)nc2ccccc2c1=O | 0.1 | 83* | 85* | 0.2 | 0.99
O=C(NCc1ccco1)C1CCC(CNS(=O)(=O)c2cccc3cccnc23)CC1 (stereo not drawn) | 1 | -9 | 4 | 1.1 | ·
Cc1cccc(S(=O)(=O)c2c(N)n(-c3ccccc3)c3nc4ccccc4nc23)c1 | · | · | · | · | 0.9

Compound activity deposited in PubChem by Sanford-Burnham Center for Chemical Genomics.
